From PubChem BioAssay (NCI) come the findings set out here.

The panel holds about 83,000 compounds, 20% with a hit somewhere; the sample as a whole holds those more often.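 Plates (96-well) were seeded with cells, treated with compound at one concentration, and incubated for 48 hours before percent growth was determined.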 A number with no mark means an inactive call. Active and inactive are the calls of the source. How the source made its calls: active means growth percent below 10; inactive means the rest.

What all share (assay): NCI-60 one-dose screen, 48 h (100 = growth as untreated, 0 = no growth, -100 = all killed)
Test [1] has as its system SK-MEL-2 melanoma. The note with it: 10 µM.
In test [2] the test system is EKVX NSCLC. As to conditions: 10 µM.
The test system of test [3] is SN12C renal. As to conditions: 10 µM.
For test [4], the system named is UO-31 renal. The note with it: 10 µM.
Test [5] concerns TK-10 renal. As to conditions: 10 µM unless noted.
The subject of test [6] is ACHN renal. The note with it: 10 µM.
Test [7] deals with A498 renal. The note with it: 10 µM.
For test [8], the system named is CCRF-CEM leukemia. As to conditions: 10 µM.
The test system of test [9] is MOLT-4 leukemia. As to conditions: 10 µM.
The test system of test [10] is SR leukemia. The note with it: 10 µM.
Test [11] relates to RPMI-8226 leukemia. As to conditions: 10 µM.
For test [12], the system named is OVCAR-8 ovarian. As to conditions: 10 µM.
The subject of test [13] is OVCAR-5 ovarian. The note with it: 10 µM.
In test [14] the test system is OVCAR-4 ovarian. The note with it: 10 µM.
Test [15] deals with SK-OV-3 ovarian. The note with it: 10 µM.
For test [16], the system named is IGROV1 ovarian. As to conditions: 10 µM.
Test [17] has as its system OVCAR-3 ovarian. The note with it: 10 µM.
For test [18], the system named is HS 578T breast. The note with it: 10 µM.
For test [19], the system named is NCI/ADR-RES ovarian. The note with it: 10 µM.
Test [20] deals with CAKI-1 renal. As to conditions: 10 µM.

Regarding `CCC/C=C(/C(C)=O)C(=O)OCC`, the growth is 132% in test [1]; 168% in [2]; 101% in test [3]; 101% in test [4]; 139% in [5]; 103% in test [6]. The growth was 132% in [7]; 143% in test [8]; 135% in [9]; 160% in [10]; 104% in test [11]; 91.8% in test [12]. For the same compound, the growth in test [13] was 92.7%; in [14], 89.8%; in test [15] it was 117%; in test [16] it was 126%; in test [17] it was 119%; in [18] it was 114%. In addition, the growth in test [19] was 107%.

With `CCOC(=O)CSc1c([N+](=O)[O-])ncn1C`, the growth in test [1] is 95.4%; in [2], 95.6%; in test [3], 102%; in test [4] it was 89.8%; in [5], 94.2%; in test [6] it was 101%. Besides, the growth was 114% in test [7]; 94.8% in test [8]; 94.8% in [9]; 86.4% in test [10]; 99.7% in [11]; 103% in test [12]. For the same compound, the growth was 91.8% in test [13]; 105% in [14]; 110% in test [15]; 95.5% in [16]; 103% in test [17]; 103% in test [18]. For the same compound, in test [19], the growth was 101%.

As to `Cc1ccc(Cl)cc1NC(=O)N(C)CCO`, the growth in test [1] was 97.4%; in test [2] it was 116%; in test [3] it was 105%; in test [4] it was 76%; in [5] it was 126%; in test [6] it was 103%. The growth in [7] is 111%; in test [8] it was 98.7%; in test [9], 97.5%; in test [10], 113%; in [11] it was 97.4%; in test [12], 112%. The growth in [13] was 111%; in [14], 136%; in [15], 114%; in test [16], 93%; in test [17] it was 130%; in test [18] it was 236%. Also, the growth in test [19] was 112%.

With `Nc1nc(N)c(N=Nc2ccc(C(=O)O)cc2)c(N)n1`, the growth in test [1] was 97.1%; in test [2], 100%; in test [3] it was 91.4%; in test [4], 53.6%; in test [5], 130%; in test [6], 103%. Moreover, the growth is 96.2% in [7]; 102% in test [8]; 102% in test [9]; 109% in test [10]; 95.1% in test [11]; 104% in [12]. In addition, the growth in test [13] is 101%; in test [14], 105%; in [15], 111%; in [16], 100%; in test [17], 130%; in [18], 102%. Also, the growth in [19] is 101%.

Take `CCNc1nc2c(cnn2C)c(=O)[nH]1`: the growth in test [1] was 103%; in test [2], 99.4%; in test [3] it was 103%; in test [4], 85.7%; in test [5] it was 104%; in [6] it was 107%. For the same compound, the growth was 97.1% in test [7]; 93.9% in test [8]; 102% in test [9]; 92.3% in test [10]; 99.8% in test [11]; 103% in [13]. Further, the growth in test [14] is 109%; in [15], 96.2%; in test [16] it was 84.5%; in [17], 109%; in test [18], 92.5%; in test [19], 108%.

Consider `C=CCNC(=O)c1ccc(OC)cc1`, for which the growth is 97.6% in test [1]; 109% in test [2]; 99.1% in [3]; 74.7% in test [4]; 120% in test [5]; 106% in [6]. The growth was 133% in [7]; 98.4% in test [8]; 102% in test [9]; 110% in [10]; 107% in test [12]; 103% in [13]. Besides, the growth is 134% in [14]; 116% in test [15]; 96.2% in test [16]; 121% in test [17]; 221% in [18]; 101% in test [19].

Take `Clc1ccc(-c2n[nH]c3c2Cc2ccccc2-3)cc1Cl`: the growth in test [1] was 99.6%; in test [2], 86.3%; in test [3] it was 94.1%; in test [4] it was 72.4%; in test [5] it was 101%; in [6] it was 100%. Besides, the growth in test [7] is 110%; in [8], 89.2%; in test [9] it was 91.4%; in test [10], 112%; in test [11], 57.9%; in test [12] it was 110%. The growth was 111% in [13]; 99.9% in [14]; 99.4% in test [15]; 63% in test [16]; 110% in [17]; 110% in [18]. Also, the growth in [19] was 95.1%.

Consider `Oc1ccc(Cc2ccccc2)c2cccnc12`, for which the growth is 12.1% in test [1]; 28.3% in [2]; 20.5% in test [3]; -14.4% (active) in test [4]; 9.22% (active) in [5]; 11.5% in test [6]. The growth is -6.16% (active) in test [20]; 1.19% (active) in test [8]; 3.7% (active) in [9]; 5.04% (active) in [10]; 15.5% in [12]; 37.2% in test [13]. Further, the growth in test [14] was 23.1%; in [16], -4.71% (active); in test [17], 28.9%; in [19] it was 0.0508% (active).
